30 molecules from PubChem BioAssay can be followed below.

Molecules are shown by their SMILES.

The subject of this assay is Lefty1. The assay is described as follows: Lefty1 binders on small-molecule microarrays, primary screen, biochemical, small-molecule microarray, 635/667 nm fluorescence (AID 1139). Particulars: small-molecule microarray binding, fluorescence 635/667; higher = more signal.
The molecule `C[N+](C)(C)CCCCNC(=O)[C@H]1C[C@H]2C(=O)N3CCC[C@H]3C(=O)N2[C@H]1c1ccc(O)cc1` came in with a composite z-score of 1.49.

Molecule `O=S(=O)(NCCCO)c1ccc(Br)cc1` registered a composite z-score of -0.0569.

Turning to `Cc1ccc(S(=O)(=O)N2CC(C(=O)O)=CCC2c2ccccc2)cc1` (stereo not given), the composite z-score is -0.946.

Molecule `C=CCOC(=O)[C@H]1[C@@H]2C(=O)O[C@@H](c3ccccc3)[C@@H](c3ccccc3)N2[C@@H](c2ccc(OCCOC(=O)[C@@H]3C[C@@H]4C(=O)NCC(=O)N4[C@@H]3c3ccc(O)cc3)cc2)[C@]12C(=O)Nc1ccc(I)cc12` yielded a composite z-score of 1.24.

In turn, `CC(=O)NCCCC[C@@H]1NC(=O)[C@@H]2C[C@H](C(=O)NCCCCCC[N+](C)(C)C)[C@H](c3cccc(OCCO)c3)N2C1=O` registered a composite z-score of 1.26.

As to `C/C=C/[C@H](CCn1cc([C@H](O)c2ccccc2)nn1)[Si](C)(C)c1ccc(OC)cc1`, the composite z-score was -0.781.

Take `CCCNC(=O)[C@@]1(C)c2ccccc2C(=O)N(Cc2cc(C(F)(F)F)cc(C(F)(F)F)c2)[C@H]1c1ccc(CO)cc1`: the composite z-score was -0.524.

As to `C=C(CCCC)/C(=C/C[C@H](OC(C)=O)c1ccc(CO)o1)c1cc(C(=O)OC)ccc1OC`, the composite z-score turned out to be 1.42.

For the molecule `C=CCCN(CC#C[C@H]1Oc2ccccc2S(=O)(=O)N2CCC[C@@H]12)S(=O)(=O)c1ccc(C)cc1`, the composite z-score amounted to 0.317.

Consider `CN1C(=O)C2C=CC(C(O)C(c3ccccc3)c3ccccc3)N(Nc3ccccc3)C2C1=O` (stereo not given), for which the composite z-score came to 0.643.

On to `O=C1OCCC/C=C\[C@H]2OC34C=CCN(CCN5CCOCC5)C(=O)[C@H]3N(CCO)C(=O)[C@@H]4C12` (stereo not given in full), for which the composite z-score is -1.57.

Consider `COCCOC(=O)N1C(=O)[C@@]2(c3cc(C#CC4(O)CCCCCC4)ccc31)[C@H](c1ccc(O)cc1)N1[C@H](c3ccccc3)[C@H](c3ccccc3)OC(=O)[C@H]1[C@@H]2C(=O)N1CCc2cc(OC)c(OC)cc2C1`, for which the composite z-score was -0.625.

Consider `COCCn1c(C(=O)N2CCCC2)cc2c1C[C@H]1CN(C(=O)c3ccccc3)[C@@](Cc3ccc(OC)cc3)(C(=O)OC)[C@@H]21`, for which the composite z-score was -0.0277.

Take `Cc1cc(C)c(C(O)C2C=CC3C(=O)NC(=O)C3N2Nc2ccccn2)c(C)c1` (stereo not given): the composite z-score came to 0.0668.

In turn, `CC(c1ccccc1)C(O)C1C=CC2C(=O)N(Cc3ccccc3)C(=O)C2N1n1cnnc1` (stereo not given) displayed a composite z-score of -0.133.

In turn, `O=C(NCC(O)CO)[C@@]1(Cc2ccccc2)N=C(c2ccc(OCCCO)cc2)O[C@H]1c1ccccc1` (stereo not given in full) registered a composite z-score of -0.836.

`CC(c1ccccc1)C(O)C1C=CC2C(=O)N(c3ccccc3)C(=O)C2N1Nc1ccccc1F` (stereo not given): the composite z-score is 0.226.

Regarding `C=CC[C@@]1(C(=O)NCc2ccccc2)N=C(c2ccc(OCCCO)cc2)O[C@@H]1c1ccccc1CN=[N+]=[N-]`, the composite z-score is -0.0518.

In turn, `C=CCN1C(=O)[C@]2(Cc3ccccc31)N=C(c1ccc(OCCCO)cc1)O[C@@H]2c1ccccc1` returned a composite z-score of 0.366.

`CCCCC(=O)N(Cc1ccccc1F)[C@@H]1CC(C(=O)NCCO)=C[C@H](Oc2c(I)cc(CO)cc2OC)[C@H]1O`: the composite z-score stood at 1.58.

The molecule `Cc1c(NC(=O)/C(C#N)=C/C=C/c2ccccc2)c(=O)n(-c2ccccc2)n1C` showed a composite z-score of 0.451.

`CC(C)(C)OC(=O)CC[C@]1(C(=O)NCC(O)CO)N=C(c2ccc(OCCCO)cc2)O[C@H]1c1ccccc1CN=[N+]=[N-]` (stereo not given in full) returned a composite z-score of -0.637.

In turn, `CCCC[C@@H]1C[C@H]1[C@@H](NC(=O)c1ccco1)c1ccccc1` returned a composite z-score of -1.06.

Turning to `NC(=O)NCC#Cc1ccc2c(c1)[C@]1(C(=O)N2)[C@H](c2ccccc2OCCO)N2[C@H](c3ccccc3)[C@H](c3ccccc3)OC(=O)[C@H]2[C@@H]1C(=O)N1CCCCCCC1`, the composite z-score turned out to be 0.912.

Regarding `C=C(COC)C(=O)CC[C@H](OC(=O)c1cccnc1)c1ccccc1OCCO`, the composite z-score turned out to be 1.47.

The molecule `C=C(C(=O)CC[C@@H](OC(=O)c1cccnc1)c1ccc(CO)o1)C(C)C` yielded a composite z-score of 1.56.

`O=C1O[C@H](c2ccccc2)[C@H](c2ccccc2)N2[C@H]1[C@@H](C(=O)Nc1nc3ccccc3s1)[C@]1(C(=O)Nc3ccc(C#CC4=CCCCC4)cc31)[C@H]2c1ccc(OCCO)cc1` displayed a composite z-score of 0.077.

In turn, `COCCOC(=O)N1C(=O)[C@@]2(c3cc(C#Cc4ccc(OC)cc4)ccc31)[C@H](C(N)=O)[C@H]1C(=O)O[C@H](c3ccccc3)[C@H](c3ccccc3)N1[C@@H]2c1ccc(O)cc1` had a composite z-score of -2.08.

`CN1C(=O)C2C(C1=O)C1C=C(c3ccc(CO)cc3)C2C(C2CC2)N1Cc1sc2ccccc2c1Cl` (stereo not given) displayed a composite z-score of 0.453.

`CC1CC/C=C\[C@H]2OC34C=CCN(Cn5nnc6ccccc65)C(=O)[C@H]3N(CCCO)C(=O)[C@@H]4C2C(=O)O1` (stereo not given in full) registered a composite z-score of -0.146.
